From PubChem
A selection: hits, their analogues and other compounds. The true share with any hit is near 4.3%.
ADAM10 inh = human ADAM10 inhibitors, primary screen, biochemical, QFRET, HTS. inhibition, % at 7 µM. 370,000 tested, 0.62% active. recombinant ADAM10, EDANS/DABCYL FRET peptide cleavage, 3 h. AID 720582, 2013;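 active = inhibition above a per-campaign cutoff equal to the mean of compounds falling between control-based bounds plus 3 SD, cut at about 20% in these data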
ADAM17 inh = ADAM17 inhibitors, primary screen, biochemical, QFRET | Disintegrin and metalloproteinase domain-containing protein 17 (Homo sapiens), P78536 | recombinant ADAM17, EDANS/DABCYL FRET peptide cleavage | inhibition, % at 6.95 µM | 370,000 tested, 0.83% active;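 active = inhibition above the mean of compounds lying between control limits plus 3 SD, set per campaign, cut at about 8.5% in these data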
FAS TE block = FAS thioesterase domain inhibitors, primary screen, biochemical, fluorescence intensity, uHTS; 360,000 tested, 0.67% active; AID 602261, 2012; recombinant FAS-TE, OMFH fluorogenic substrate, fluorescence endpoint; inhibition, % at 15 µM;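 active = compounds whose normalised, plate-corrected inhibition of enzyme fluorescence in the single-dose primary screen is 50% or more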
Target sequence (P49327 whole entry, looked up, the tested form may be a part): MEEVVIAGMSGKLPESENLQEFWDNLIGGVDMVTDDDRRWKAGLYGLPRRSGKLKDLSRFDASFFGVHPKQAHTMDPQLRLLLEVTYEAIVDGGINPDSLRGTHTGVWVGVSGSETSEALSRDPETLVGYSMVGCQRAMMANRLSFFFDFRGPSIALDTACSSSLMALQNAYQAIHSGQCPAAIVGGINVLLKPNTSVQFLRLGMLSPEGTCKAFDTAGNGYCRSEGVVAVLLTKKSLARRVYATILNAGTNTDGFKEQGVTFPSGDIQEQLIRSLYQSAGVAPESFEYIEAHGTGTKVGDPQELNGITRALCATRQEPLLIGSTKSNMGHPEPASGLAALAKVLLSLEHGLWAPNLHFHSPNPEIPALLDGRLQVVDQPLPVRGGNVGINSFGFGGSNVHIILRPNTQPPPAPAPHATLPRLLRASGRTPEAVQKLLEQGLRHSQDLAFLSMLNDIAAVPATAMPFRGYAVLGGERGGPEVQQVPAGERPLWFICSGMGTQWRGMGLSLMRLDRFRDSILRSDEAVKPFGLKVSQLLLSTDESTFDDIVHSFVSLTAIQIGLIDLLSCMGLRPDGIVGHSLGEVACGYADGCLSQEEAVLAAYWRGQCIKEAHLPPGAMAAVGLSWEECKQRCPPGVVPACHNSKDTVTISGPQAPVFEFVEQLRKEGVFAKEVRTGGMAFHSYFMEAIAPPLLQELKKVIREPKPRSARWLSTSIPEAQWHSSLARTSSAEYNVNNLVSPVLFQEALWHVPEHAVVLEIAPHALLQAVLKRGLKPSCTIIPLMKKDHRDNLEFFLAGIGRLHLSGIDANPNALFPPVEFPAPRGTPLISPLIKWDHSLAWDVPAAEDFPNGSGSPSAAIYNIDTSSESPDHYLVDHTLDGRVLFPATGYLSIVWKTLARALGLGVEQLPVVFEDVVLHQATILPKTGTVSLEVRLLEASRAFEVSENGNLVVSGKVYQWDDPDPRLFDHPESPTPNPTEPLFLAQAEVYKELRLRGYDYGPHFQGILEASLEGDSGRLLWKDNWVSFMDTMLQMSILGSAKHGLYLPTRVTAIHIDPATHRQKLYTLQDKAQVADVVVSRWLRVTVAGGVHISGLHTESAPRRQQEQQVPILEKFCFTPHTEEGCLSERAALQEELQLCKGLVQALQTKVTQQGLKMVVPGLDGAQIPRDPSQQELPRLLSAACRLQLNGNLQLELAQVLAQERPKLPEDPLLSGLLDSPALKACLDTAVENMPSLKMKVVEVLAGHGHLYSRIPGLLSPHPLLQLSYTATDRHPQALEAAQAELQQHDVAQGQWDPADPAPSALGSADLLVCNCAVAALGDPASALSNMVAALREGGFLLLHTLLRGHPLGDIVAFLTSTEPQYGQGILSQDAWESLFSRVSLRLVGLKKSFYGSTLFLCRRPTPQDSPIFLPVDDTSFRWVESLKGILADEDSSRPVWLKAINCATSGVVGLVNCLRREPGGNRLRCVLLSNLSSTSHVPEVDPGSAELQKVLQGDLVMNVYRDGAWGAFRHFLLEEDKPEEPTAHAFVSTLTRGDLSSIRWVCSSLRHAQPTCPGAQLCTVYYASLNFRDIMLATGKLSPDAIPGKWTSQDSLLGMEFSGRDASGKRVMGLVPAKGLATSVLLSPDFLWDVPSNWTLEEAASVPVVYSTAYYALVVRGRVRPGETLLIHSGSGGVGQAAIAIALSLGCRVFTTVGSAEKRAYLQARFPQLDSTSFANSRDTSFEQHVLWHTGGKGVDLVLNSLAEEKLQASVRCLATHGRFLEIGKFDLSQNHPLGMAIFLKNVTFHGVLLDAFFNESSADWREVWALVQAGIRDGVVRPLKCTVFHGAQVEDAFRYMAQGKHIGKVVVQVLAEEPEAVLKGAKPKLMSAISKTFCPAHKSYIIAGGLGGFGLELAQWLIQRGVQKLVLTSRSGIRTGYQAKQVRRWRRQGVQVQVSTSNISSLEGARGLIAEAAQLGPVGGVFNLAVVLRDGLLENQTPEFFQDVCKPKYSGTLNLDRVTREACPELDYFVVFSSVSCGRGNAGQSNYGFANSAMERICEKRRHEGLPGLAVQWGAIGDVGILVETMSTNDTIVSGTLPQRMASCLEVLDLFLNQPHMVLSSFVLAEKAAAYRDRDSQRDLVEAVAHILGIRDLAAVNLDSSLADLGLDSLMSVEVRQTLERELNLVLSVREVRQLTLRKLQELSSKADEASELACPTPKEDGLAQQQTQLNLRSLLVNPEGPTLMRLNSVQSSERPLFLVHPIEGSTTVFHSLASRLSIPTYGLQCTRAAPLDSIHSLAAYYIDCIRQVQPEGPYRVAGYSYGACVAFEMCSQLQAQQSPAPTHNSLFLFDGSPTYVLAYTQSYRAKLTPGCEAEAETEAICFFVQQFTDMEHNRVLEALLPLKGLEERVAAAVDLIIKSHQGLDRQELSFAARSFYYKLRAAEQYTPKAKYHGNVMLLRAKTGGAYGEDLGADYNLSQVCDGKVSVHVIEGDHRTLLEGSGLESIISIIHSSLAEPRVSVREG
HGIII-sPLA2 inh = human group III sPLA2 inhibitors, primary screen, biochemical, QFRET, BODIPY PC-A2 liposome substrate; inhibition, % at 12.2 µM; AID 743126, 2013; 370,000 tested, 0.56% active; Group 3 secretory phospholipase A2 (Homo sapiens), Q9NZ20; QFRET BODIPY PC-A2 liposome hydrolysis, fluorescence;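 active = inhibition above mean plus 3 SD of compounds lying within the high and low control bounds, cut at about 19% in these data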
NR3A LBD binder = binders of NR3A ligand-binding domain, primary screen, biophysical, differential scanning fluorimetry, uHTS; Glutamate receptor ionotropic, NMDA 3A (GRIN3A) ligand-binding domain; NR3A LBD differential scanning fluorimetry, Tm shift; 0% = protein alone, 100% = glycine-bound protein; Tm shift relative to glycine control, % at 25 µM; 340,000 tested, 2.5% active; AID 1259313, 2017;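 active = melting temperature shift of at least 10% of the positive control shift, at one fixed dose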
ADAM10 confirm = human ADAM10 inhibitors, confirmation, biochemical, QFRET, triplicate; shares compounds with ADAM10 inh; ADAM10 QFRET peptide cleavage, EDANS fluorescence; inhibition, % at 6.95 µM; 2,100 tested, 1% active; AID 743208, 2013;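 active = inhibition above about 20% chosen separately for each screening run, limit read from the data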
ADAM17 ctr = ADAM17 inhibitors, counter-screen for ADAM10 exosite inhibitor project, biochemical, QFRET, high throughput | shares compounds with ADAM10 inh | ADAM17 QFRET peptide cleavage, EDANS fluorescence | inhibition, % at 6.95 µM | 2,100 tested, 0.5% active;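 active = mean triplicate inhibition above the solvent-only control wells' mean plus 3 SD, cut at about 12% in these data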
Numbers stand for hits.

How did CC(C)(C)c1ccc(C(=O)Nc2cc(Cl)c(Cl)cc2C(=O)O)cc1 do in these assays?
ADAM10 inh: 20.2; ADAM17 inh: inactive; HGIII-sPLA2 inh: inactive; ADAM10 confirm: inactive; ADAM17 ctr: inactive

What do the screens show for `COc1ccccc1-n1cc(-c2ccc([N+](=O)[O-])cc2)[nH]c1=S`?
ADAM10 inh: 27; ADAM17 inh: inactive; FAS TE block: inactive; HGIII-sPLA2 inh: inactive; NR3A LBD binder: inactive; ADAM10 confirm: inactive; ADAM17 ctr: inactive

Results for C[C@@H](O)C(C(=O)N1CCNCC1)n1cc([C@@H](N)CCCCN)nn1 (some centres not stated) ?
ADAM10 inh: 21.8; ADAM17 inh: inactive; FAS TE block: inactive; HGIII-sPLA2 inh: inactive; NR3A LBD binder: inactive; ADAM10 confirm: inactive; ADAM17 ctr: inactive

Results for COc1ccccc1NC(=O)c1c(Nc2ccccc2F)sc(C(=O)Nc2cccc(Cl)c2)c1N ?
ADAM10 inh: 27; ADAM17 inh: 9.1; FAS TE block: inactive; HGIII-sPLA2 inh: inactive; NR3A LBD binder: 29; ADAM10 confirm: inactive; ADAM17 ctr: inactive

What do the screens show for `CCCCCCCCOC(=O)c1ccc(N)cc1`?
ADAM10 inh: inactive; ADAM17 inh: inactive; FAS TE block: inactive; HGIII-sPLA2 inh: inactive; NR3A LBD binder: inactive

Results for C=CCOc1ccc(CNc2nccs2)cc1 ?
ADAM10 inh: inactive; ADAM17 inh: inactive; FAS TE block: inactive; HGIII-sPLA2 inh: inactive; NR3A LBD binder: inactive

How did Cn1ccc(C(=O)N/N=C/c2cccnc2)n1 do in these assays?
ADAM10 inh: inactive; ADAM17 inh: inactive; FAS TE block: inactive; HGIII-sPLA2 inh: inactive; NR3A LBD binder: inactive

What do the screens show for `Clc1ccccc1CN(Cc1ccccc1)c1ncnc2nc[nH]c12`?
ADAM10 inh: 20; ADAM17 inh: inactive; FAS TE block: inactive; HGIII-sPLA2 inh: inactive; NR3A LBD binder: inactive; ADAM10 confirm: inactive; ADAM17 ctr: inactive

What do the screens show for `COC(=O)c1ccccc1NC(=O)COC(=O)c1ccccc1N=Nc1ccc(N(C)C)cc1`?
ADAM10 inh: inactive; ADAM17 inh: inactive; FAS TE block: inactive; HGIII-sPLA2 inh: inactive; NR3A LBD binder: inactive

How did COc1ccc([C@H]2OC(=O)C[C@H]2C(=O)N2CCN(C(=O)C3CCCO3)CC2)cc1OC (some centres not stated) do in these assays?
ADAM10 inh: inactive; ADAM17 inh: inactive; HGIII-sPLA2 inh: inactive

What do the screens show for `Cc1ccnc(NCc2cccc3ccccc23)c1`?
ADAM10 inh: 23.0; ADAM17 inh: inactive; FAS TE block: inactive; HGIII-sPLA2 inh: inactive; NR3A LBD binder: inactive; ADAM10 confirm: inactive; ADAM17 ctr: inactive

What do the screens show for `Cc1ccc(-n2c(SCC(=O)Nc3ccc(S(=O)(=O)Nc4cc(C)nc(C)n4)cc3)nnc2-c2ccc(C(C)(C)C)cc2)cc1`?
ADAM10 inh: inactive; ADAM17 inh: inactive; HGIII-sPLA2 inh: inactive

What do the screens show for `CC(C)(C)OC(=O)NCc1ccc(CNC(=O)c2nc[nH]c2C(=O)NCc2ccccc2)cc1`?
ADAM10 inh: 21.5; ADAM17 inh: inactive; FAS TE block: inactive; HGIII-sPLA2 inh: inactive; NR3A LBD binder: inactive; ADAM10 confirm: inactive; ADAM17 ctr: inactive

How did CC(=O)Nc1ccc(S(=O)(=O)NCCSCc2ccc(Cl)cc2Cl)cc1 do in these assays?
ADAM10 inh: 21.6; ADAM17 inh: inactive; FAS TE block: inactive; HGIII-sPLA2 inh: inactive; NR3A LBD binder: inactive; ADAM10 confirm: inactive; ADAM17 ctr: inactive

How did O=C(Nc1nc2ncccn2c1-c1ccc(C(F)(F)F)cc1)C1CC1 do in these assays?
ADAM10 inh: inactive; ADAM17 inh: inactive; HGIII-sPLA2 inh: inactive

Results for CCOc1ccc(S(=O)(=O)n2cnc3ccccc32)cc1 ?
ADAM10 inh: 64; ADAM17 inh: inactive; FAS TE block: inactive; HGIII-sPLA2 inh: inactive; NR3A LBD binder: inactive; ADAM10 confirm: inactive; ADAM17 ctr: inactive

Results for COc1ccccc1OCc1ccc(C(=O)Nc2ccccc2)cc1 ?
ADAM10 inh: inactive; ADAM17 inh: inactive; FAS TE block: inactive; HGIII-sPLA2 inh: inactive; NR3A LBD binder: inactive

How did COCCN1Cc2cc(C(=O)OC)c3c(c2C1=O)c1cc(OC)ccc1n3S(=O)(=O)c1ccc(C)cc1 do in these assays?
ADAM10 inh: inactive; ADAM17 inh: inactive; HGIII-sPLA2 inh: inactive

Results for CC(=O)c1ccccc1-c1csc2ncnc(Sc3nnnn3C)c12 ?
ADAM10 inh: 76; ADAM17 inh: inactive; FAS TE block: inactive; HGIII-sPLA2 inh: inactive; NR3A LBD binder: inactive; ADAM10 confirm: inactive; ADAM17 ctr: inactive

How did COc1ccc(-c2ccc3oc(-c4ccsc4)cc(=O)c3c2)cc1F do in these assays?
ADAM10 inh: inactive; ADAM17 inh: inactive; FAS TE block: inactive; HGIII-sPLA2 inh: inactive; NR3A LBD binder: inactive

What do the screens show for `C[C@@H]1CN([C@H](C)CO)C(=O)c2c(c3ccccc3n2C)-c2ccccc2CO[C@H]1CN(C)Cc1ccccc1`?
ADAM10 inh: inactive; ADAM17 inh: inactive; FAS TE block: inactive; HGIII-sPLA2 inh: inactive

How did C=CCN(C(=O)Cn1c(C(=O)OC)cc2oc(C)cc21)c1ccccc1 do in these assays?
ADAM10 inh: 82.5; ADAM17 inh: inactive; FAS TE block: inactive; HGIII-sPLA2 inh: inactive; NR3A LBD binder: inactive; ADAM10 confirm: inactive; ADAM17 ctr: inactive

How did COC(=O)[C@]1(C#N)CC(=O)N(c2ccccc2)[C@@H]1c1ccccc1 do in these assays?
ADAM10 inh: inactive; ADAM17 inh: inactive; HGIII-sPLA2 inh: inactive

How did C=CCC[C@@H](Cc1ccc(F)cc1)C(=O)OC[C@H](C)NC(=O)[C@H](CC=C)CC(=O)N(CCO)Cc1ccccc1 do in these assays?
ADAM10 inh: inactive; ADAM17 inh: inactive; FAS TE block: inactive; HGIII-sPLA2 inh: inactive; NR3A LBD binder: inactive

How did COc1ccc(Cl)cc1NS(=O)(=O)c1ccc(S(=O)(=O)N2CCCC2)cc1 do in these assays?
ADAM10 inh: 20; ADAM17 inh: inactive; FAS TE block: inactive; HGIII-sPLA2 inh: inactive; NR3A LBD binder: inactive; ADAM10 confirm: inactive; ADAM17 ctr: inactive

How did Cc1cc2c(cc1C)CSC(c1ccccc1OC(=O)C(C)(C)C)SC2 do in these assays?
ADAM10 inh: inactive; ADAM17 inh: inactive; FAS TE block: inactive; HGIII-sPLA2 inh: inactive; NR3A LBD binder: inactive

Results for COc1ccc(Nc2nc(-c3c[nH]c4ccccc34)cs2)cc1 ?
ADAM10 inh: inactive; ADAM17 inh: inactive; FAS TE block: inactive; HGIII-sPLA2 inh: inactive; NR3A LBD binder: inactive
